Test results published in PubChem BioAssay (NCI).
About 83,000 compounds went through this panel and 20% of them were active in at least one assay; those are over-represented in the sample as a whole.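 Treatment: one concentration, 48 hours, 96-well format. Scoring: percent growth, with anything below 10 considered active.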 Unmarked numbers belong to inactive results. The source made the active and inactive calls.

Test system: SK-MEL-28 melanoma
Experiment: NCI-60 one-dose screen, 48 h (100 = growth as untreated, 0 = no growth, -100 = all killed)
Settings: 10 µM

Going from CNc1nc(NC)c2cn[nH]c2n1 to Cc1nc2c(ccc3ccccc32)s1, the growth falls from 115% to 105%.

Compared with O=C(CN1CCNCC1)N1CCOCC1, O=S(=O)(O)CC(O)CN1CCN(CCO)CC1 (centres undefined) is higher in growth: 115% for the first, 117% for the second.

Going from CC1CCC2C(C)(C)C3CC12CC1OC13C (centres undefined) to CC(=O)OCC1OC(OC2=C(CC=C(C)C)C(=O)c3ccccc3C2=O)C(OC(C)=O)C(OC(C)=O)C1OC(C)=O (centres undefined), the growth falls from 103% to 30.3%.

Going from COc1cc(OC)c2ccc(=O)oc2c1 to COc1cc(C(=O)N/N=C/c2cccc([N+](=O)[O-])c2)cc(OC)c1OC, the growth falls from 115% to 62.1%.

First: COC1=CC(=O)c2nc(Cl)ccc2C1=O
Second: C/C(=C\c1cc(Cl)ccc1OCC(=O)O)[N+](=O)[O-]
The growth of the first is lower: 111% for the first, 118% for the second.

First: COc1ccccc1NC(=O)C1=C(C)NC(C)=C(C(=O)Nc2ccccc2OC)C1c1cccc([N+](=O)[O-])c1
Second: O=c1cc(-c2ccccc2)oc2c1ccc1ccccc12
The growth of the first is lower: 82.2% for the first, 99.3% for the second.

First: N=c1c(C(=O)OCc2ccccc2)ncc(CCl)n1O
Second: Oc1ccc(Cc2ccccc2)c2cccnc12
The growth of the first is higher: 98.1% for the first, 32.2% for the second.

Compared with Cc1cc(OCCO)cc(C)c1Cl, CCOc1ccc2[nH]c(=S)sc2c1 is lower in growth: 118% for the first, 109% for the second.

CC1Cc2ccccc2O1 (centres undefined) and CC1C(=O)c2ccccc2CC1C(=O)O (centres undefined) are the same in growth: 114% for the first, 114% for the second.

Compared with CCOC(=O)C1=C(C)NC(=O)NC1c1cccs1 (centres undefined), CC(=O)c1ccc(C)c(N)c1 is lower in growth: 106% for the first, 105% for the second.

Going from COc1ccc(/C=C/c2cccc[n+]2C)cc1 to O=[N+]([O-])c1ccc(/C=C/C=C/c2ccccc2)c(Cl)c1, the growth falls from 109% to 106%.

Compared with NC(=S)NN=C1CCCC1, N#Cc1c(N)sc(=S)c2c1CCCC2 is higher in growth: 101% for the first, 112% for the second.

First: CCCC(=O)Nc1ccc2c(c1)CN1C(=O)c3ccccc3C1=N2
Second: Cc1cc2nc(CC(=O)c3ccccc3)c(=O)[nH]c2cc1C
The growth of the first is higher: 111% for the first, 109% for the second.

Going from O=C(O)CCCC(=O)O to CC(C)CCCC(=O)O, the growth falls from 102% to 99%.

First: CCCCCCCCOC(=O)c1ccccn1
Second: CCN(CC)C(=O)/C=C(/C)c1ccccc1
The growth of the first is higher: 107% for the first, 106% for the second.

Going from CCC(C)(O)c1ccc(C)cc1 (centres undefined) to O=c1c2ccccc2c(Br)c(Br)c2ccccc12, the growth rises from 104% to 106%.

Compared with O=[N+]([O-])c1ccc(Sc2ccncn2)c([N+](=O)[O-])c1, O=[N+]([O-])c1cccc2nsnc12 is higher in growth: 96.1% for the first, 114% for the second.

First: COc1nc(N)nc2c1ncn2C1OC(CO)CC1O (centres undefined)
Second: O=c1cc2oc3cc(O)c(O)cc3c(-c3ccccc3O)c-2cc1O
The growth of the first is higher: 108% for the first, 81.6% for the second.

With CC1(C)Nc2cccc3c(N=Nc4ccc(N=Nc5ccccc5)c5ccccc45)ccc(c23)N1 the growth was 116%.

For CCN(CC)CCCC(C)Nc1ccnc(/C=C/c2ccc(Cl)cc2)c1 (centres undefined), the growth was -87.5% (active).
For CCN(CC)c1ccc2nc3ccc(=[N+](CC)CC)cc-3oc2c1, the growth was 2.45% (active).
